Assay results as given in PubChem BioAssay AID889 (National Center for Advancing Translational Sciences (NCATS), 2007).
Out of some 75,000 compounds screened, about 15 (0.02%) were called active. Another 3% or so got no clear call; they are omitted. The entries come from a sample that favours actives as a whole. Values without a mark were called inactive. Calls come from the whole dose curve; as a rule, active = well fitted inhibition curve with a large enough effect in the main read-out, with a control signal flat (not every such curve was filed as active); inconclusive = small, poorly fitted or top-dose-only effect, or a change in a side signal; inactive = flat fitted curve, though single readings scatter.
Potency is the fitted concentration of half-maximal effect.
Throughout, for activity change, negative = inhibition: % of control where 0% means no effect.

The compounds below were run against Caspase-7 (Homo sapiens) (UniProt P55210) (assay: qHTS Assay for Allosteric/Competitive Inhibitors of Caspase-7). Details: recombinant caspase-7, Ac-DEVD-AFC fluorescence rate; series mostly up to 57.5 µM; activity change, negative = inhibition: at the top concentration.
Chain of Caspase-7 (Homo sapiens) (P55210 24-198 limits assumed): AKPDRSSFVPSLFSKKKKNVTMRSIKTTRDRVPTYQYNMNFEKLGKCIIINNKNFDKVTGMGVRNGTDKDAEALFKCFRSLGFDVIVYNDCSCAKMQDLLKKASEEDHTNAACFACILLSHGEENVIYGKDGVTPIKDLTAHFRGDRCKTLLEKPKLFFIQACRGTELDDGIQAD
Chain of Caspase-7 (Homo sapiens) (P55210 207-303 limits assumed): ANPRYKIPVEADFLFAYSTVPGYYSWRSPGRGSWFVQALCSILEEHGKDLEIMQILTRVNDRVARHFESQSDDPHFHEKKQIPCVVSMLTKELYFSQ
Text: NIH Molecular Libraries Screening Centers Network [MLSCN]
NIH Chemical Genomics Center [NCGC]
PI Name: Dr. James Wells,
Dr. Enrique Perez-Paya, Dr.Janice Williams, Dr. Dennis Wolan, a person
The caspases (Cysteine Aspartyl Protease) comprise a related family of 14 dimeric proteases that are critical mediators of apoptosis (programmed cell death) and inflammation. The caspases represent an important class of drug targets for stroke, ischemia, cancer and inflammatory diseases. […] One goal of this project was to identify compounds that act as allosteric inhibitors via stabilizing the procaspase form of the enzyme. Previous work in Well's laboratory has shown that such allosteric inhibitors can be identified and these act by binding at the dimer interface of enzyme (Hardy, Lam et al., 2004).
The biochemical assay was configured using purified caspase 7 at a high enzyme concentration to promote formation of the homodimers and thus facilitate the identification of allosteric inhibitors. The overall goal was to identify reversible inhibitors with better drug-like properties than the currently available set of aspartyl-containing peptidomimetics that covalently bind the active site. Caspase 7 was assayed using the profluorescent substrate Ac-DEVD-AFC. After initiation of the assay with substrate the plates were rapidly read using an automated robotic system (Kalypsys, Inc.) to maintain consistent timing. A kinetic mode of detection was used where the initial rate was collected (estimated final product formation was ~10%). Compounds were screened as a concentration-titration series that ranged from 57 uM to 0.7 nM. Below is the protocol used for caspase 7.
NCGC Assay Protocol Summary:
Caspase 7 was prepared in buffer (50 mM HEPES pH 7.5, 50 mM KCl, 200 mM NaCl, 10 mM DTT, 0.1% CHAPS) at a concentration of 66.6 nM and 3 uL was dispensed to all wells using black solid Kalypsys 1536-well plates. 20 nL of DMSO containing compounds was added using a pin-tool (Kalypsys Inc.) to columns 5-48. Then 20 nL of DMSO solution from a control plate was added to columns 1-4. Controls were: Column 1, 16 point titration with each concentration in duplicate (1:1 dilutions in DMSO; final starting concentration was 57 uM) of the caspase 7 inhibitor Ac-DEVD-CHO (Alexis Biochemicals); Column 2, a 16 point titration with each concentration in duplicate of the free AFC fluorophore prepared in DMSO (Alexis Biochemicals), final starting was 40 uM; Column 3 neutral (DMSO only) control; Column 4: DMSO alone, to serve as a negative control (no substrate was added). Then 1 uL of 20 uM the substrate Ac-DEVD-AFC (Alexis Biochemicals) prepared in the same buffer was dispensed to all wells except columns 2 and 4 and the plates were immediately transferred (< 1 min) to the Viewlux. The plates were then exposed using 405 nm excitation/520 nm emission filters for 4 sec and read at 20 sec intervals for 3 min. Final enzyme concentration was 50 nM and the final substrate concentration was 5 uM.
Concentration-response curves were fitted to the data calculated from slope of the linear regression of fluorescent intensity versus time (the rate). The concentration-effect curves were then classified based on curve quality (r2), response magnitude and degree of measured activity. […] Inconclusive compounds had appreciable concentration-dependent effects on both the measured rate and the interpolated basal fluorescence intensity at the start of the reaction but where the basal fluorescent intensity was marginal (e.g. < 10-fold). Inconclusive compounds also encompass highly fluorescent compounds (>100-fold increases in fluorescent intensities values relative to controls) where artificial concentration-dependent decreases in the rate occurred at high compound concentrations due to fluorescent interferences.
Keywords: Caspase 7, proteases, profluorescent, MLSMR, MLSCN, NIH Roadmap, qHTS, NCGC
With Cc1nc2cc(-c3ccc(F)cc3)nn2c(N2CCOCC2)c1C the “activity change, negative = inhibition” value was -1.05%. With O=C(OCc1nnc(-c2ccccc2)o1)c1ccc2c(c1)C(=O)N(CCc1ccccc1)C2=O the “activity change, negative = inhibition” value was -1.28%. COc1ccc(C2C(C(=O)N3CCN(c4ccc(OC)cc4)CC3)c3ccccc3C(=O)N2C)cc1 (centres undefined) was tested, and the “activity change, negative = inhibition” value was 1.08%. In the case of Cc1cc(C)c(C)c(S(=O)(=O)Nc2ccc(O)cc2)c1C, the “activity change, negative = inhibition” value was 0.495%. In the case of O=C(NCc1ccco1)c1cc(-c2cccnc2)nc2ccc(Cl)cc12, the “activity change, negative = inhibition” value was -1.35%. In the case of C/C=C(/C)C(=O)OC1Cc2c(ccc3ccc(=O)oc23)OC1(C)C (centres undefined), the “activity change, negative = inhibition” value was 1.54%. With C=C(C)C1CC=C(CO)CC1 (centres undefined) the “activity change, negative = inhibition” value was 2.74%. O=C1CSC(c2cccc(F)c2)N1c1ccccc1F (centres undefined) was tested, and the “activity change, negative = inhibition” value was 0.368%. In the case of COc1cccc(OCC(O)CN2CCN(CCO)CC2)c1 (centres undefined), the “activity change, negative = inhibition” value was 0.0001%. In the case of CCCc1nc2c(C)cc(-c3nc4ccccc4n3C)cc2n1Cc1ccc(-c2ccccc2C(=O)O)cc1, the “activity change, negative = inhibition” value was -5.24%. Cc1noc(C)c1CSc1nc2cc(S(=O)(=O)N3CCOCC3)ccc2o1 was tested, and the “activity change, negative = inhibition” value was 3.09%. With CCOC(=O)N1CCN(C(=O)CNC(=O)Cc2ccc(Cl)cc2)CC1 the “activity change, negative = inhibition” value was -4.36%. For CCCCOC(=O)CNc1nnc(SCC(=O)OCC)[nH]c1=O, the “activity change, negative = inhibition” value was 0.456%. With CC(C)=CCC/C(C)=C/CC/C(C)=C/CC/C(C)=C/CO the “activity change, negative = inhibition” value was 0.242%. C=CCC(NCCCO)c1cccc(OC)c1OC (centres undefined) was tested, and the “activity change, negative = inhibition” value was -1.48%. O=C(C1=C(O)C(=O)N(Cc2ccccc2)C1c1cccnc1)c1ccco1 (centres undefined) was tested, and the “activity change, negative = inhibition” value was -0.988%. In the case of Cn1cccc1Cc1nnc(SCC(=O)NCc2ccc3c(c2)OCO3)n1CCc1ccccc1, the “activity change, negative = inhibition” value was -0.938%. In the case of O=C(COc1ncnc2ccccc12)NC(=O)NCc1ccccc1, the “activity change, negative = inhibition” value was -0.802%. In the case of COc1cccc(OC)c1C(=O)Nc1nnc(C(C)C)s1, the “activity change, negative = inhibition” value was 0.483%. For CC(=O)c1c(C)n(-c2ccc(N(C)C)cc2)c2ccc(OCC(N)=O)cc12, the “activity change, negative = inhibition” value was 0.0847%. Cc1cccc2c3c(ccc12)C1=C(C(=O)C3=O)C(C)CO1 (centres undefined) was tested, and the “activity change, negative = inhibition” value was -21.5%. For CCN1CCN(C(=O)c2ccccc2N(C)S(=O)(=O)c2ccc(C)cc2)CC1, the “activity change, negative = inhibition” value was -1.87%. For C[C@H]1CC[C@H](C(=O)O)N[C@@H]1c1ccc(C#Cc2ccccc2)cc1, the activity change, negative = inhibition was 1.78% [at 11.5 µM]. CN(C)CCSS(=O)(=O)O was tested, and the activity change, negative = inhibition was -1.05% [at 11.5 µM]. Cc1oc(C)c(C(=O)NCCCC(=O)O)c1C(=O)NCCCC(=O)O was tested, and the “activity change, negative = inhibition” value was 0.635%. With CC(=O)Oc1c2c(c3c(c1CC=C(C)C)O[C@@]14C(=CC5CC1C(C)(C)OC4(C/C=C(\C)C(=O)O)C5=O)C3=O)OC(C)(CCC=C(C)C)C=C2 (some centres undefined) the “activity change, negative = inhibition” value was -23.4%. For COC(=O)C1=C(N)Oc2cc(C)oc(=O)c2C1c1cccnc1 (centres undefined), the “activity change, negative = inhibition” value was 1.77%. In the case of Oc1ccc(O)c2c(O)cccc12, the “activity change, negative = inhibition” value was -27.9%. With COc1ccc(N2C(=O)CN=C2Nc2cccc(C)c2C)cc1OC the “activity change, negative = inhibition” value was -9.88%. For CCOC(=O)c1c(-n2cnnn2)sc(C)c1C, the “activity change, negative = inhibition” value was 0.213%. In the case of CCCN1[C@H](C(=O)OC)C[C@@]2(O)[C@@H](O)[C@@H](O)[C@@H](O)C[C@@H]12, the “activity change, negative = inhibition” value was -1.49%. In the case of COc1cc(OC)c2c(c1Cl)OC1(C2=O)C(O)=CC(=O)CC1C (centres undefined), the “activity change, negative = inhibition” value was -1.66%. In the case of Cc1ccc(N(CC(O)CN2CCCC2)S(=O)(=O)c2ccccc2)cc1 (centres undefined), the “activity change, negative = inhibition” value was -0.0894%. With CC(C)[C@H]1CC[C@@H](C)C[C@H]1O the “activity change, negative = inhibition” value was 0.98%. CC(C)=CCC/C(C)=C/CO/N=C1/C[C@@H](O)[C@@H](O)[C@@H]2[C@@H]3C(=O)N(C(C)(C)C)C(=O)[C@H]3CC[C@H]12 gave an activity change, negative = inhibition of 0.517% [at 11.5 µM]. With COC(=O)[C@@H]1C[C@H]2CC[C@H](O)C[C@H]2N1Cc1ccc(N2CCN(C)CC2)cc1 the “activity change, negative = inhibition” value was -1.78%. For CC(C)C1=CC2=CC[C@@H]3[C@](C)(CO)CCC[C@]3(C)C2CC1 (some centres undefined), the “activity change, negative = inhibition” value was -1.8%. CN(CCOc1ccc(CC2SC(=O)NC2=O)cc1)c1ccccn1 (centres undefined) was tested, and the “activity change, negative = inhibition” value was 1.57%. CCN(c1ccccc1)S(=O)(=O)c1cccc(C(=O)O)c1 was tested, and the “activity change, negative = inhibition” value was -0.863%. With CN1CCC(CNC(=O)c2ccc(-n3c(=O)c(=O)[nH]c4ccccc43)cc2)CC1 the “activity change, negative = inhibition” value was -0.892%. O=C(CSc1nc2ncccc2[nH]1)Nc1ccc2c(c1)OCCO2 was tested, and the “activity change, negative = inhibition” value was 0.658%. CC(C)C(=O)N1CCN(CCN=CC2=C(O)CC(c3ccco3)CC2=O)CC1 (centres undefined) was tested, and the “activity change, negative = inhibition” value was -3.14%. In the case of COc1cccc(N2CCN(C(=O)C3CCCN(S(=O)(=O)c4cnc[nH]4)C3)CC2)c1 (centres undefined), the “activity change, negative = inhibition” value was 1.11%. With N#CCCN1CCN(S(=O)(=O)c2ccc(S(=O)(=O)N3CCCC3)cc2)CC1 the “activity change, negative = inhibition” value was 0.676%. In the case of O=C(O)c1c(Br)c(Br)c(Br)c(Br)c1C1c2ccc(O)cc2Oc2cc(O)ccc21, the Potency was 3.98 µM (active). In the case of CCOC(=O)C1CCN(C(=O)COc2cc(C)c(Br)c(C)c2)CC1, the “activity change, negative = inhibition” value was -3.71%. CC(C)CN1CCc2nc(-c3ccccc3)c3c(c2C1)COC(C)C3 (centres undefined) showed an activity change, negative = inhibition of -0.41% [at 11.5 µM]. With CC(=O)N(CN1C(=O)C2CC=CCC2C1=O)c1cccc(Cl)c1 (centres undefined) the “activity change, negative = inhibition” value was -16.2%. For COC(=O)[C@@H]1C[C@@]2(O)[C@@H](O)[C@@H](O)[C@@H](O)C[C@H]2N1Cc1ccc(C)s1, the “activity change, negative = inhibition” value was -1.65%.
